Structures are written as SMILES. Inconclusive results are not listed. Activity calls are given as the source filed them. Unless noted, how the calls were made is not given here.

Here are results for nine compounds from PubChem BioAssay (NCATS).

Experiment [1] is described as follows: qHTS profiling of the MIPE4 collection as inhibitors of Plasmodium falciparum (HB3) proliferation (AID 743347).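 Further: plate controls were DMSO vehicle wells for no effect and artemisinin wells for full effect.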 The settings on record: P. falciparum HB3 in erythrocytes, SYBR Green DNA, 72 h; at 28.5 µM (top of the series) unless noted. An outline of the steps:
(§1)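 Parasite DNA was quantified by SYBR Green I fluorescence (ex 485, em 535 nm) after overnight lysis in saponin/Triton buffer at room temperature. Cultures at 0.3% parasitemia and 2.5% hematocrit were first exposed to compound for 72 h at 37 C; signals were normalised to artemisinin (0.29 uM) and vehicle wells.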
On the technique in general: In qHTS, concentration-response curves come from the screen itself.

The nature of experiment [2]: High-throughput drug toxicity screening in the BPDCN cell line Gen2.2 (AID 1224824).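 Further: cells exposed to compounds for 48 h before reading.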 The settings on record: Gen2.2 BPDCN cells; at 45.8 µM (top of the series) unless noted. The gist of the method:
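Seed 500 exponentially growing Gen2.2 cells/well; add compounds by pin tool; incubate 48 h, 37 °C, 5% CO2; add CellTiter-Glo, 15 min RT; read luminescence. % activity vs DMSO (100%) and bortezomib (0%).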

The nature of experiment [3]: High-throughput drug toxicity screening in the BPDCN cell line Cal-1 (AID 1224825). The note with it: Cal-1 BPDCN cell viability, qHTS; at 45.8 µM (top of the series) unless noted. The gist of the method: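 CellTiter-Glo luminescence after 48 h compound exposure; percent activity scaled with DMSO as 100% and bortezomib (9.2 uM final) as 0%. Cal-1 cells seeded at 500/well in RPMI, 10% FBS, no phenol red.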

A short description of experiment [4]: qHTS assay for measurement of the activity of small molecule inhibitors on Zika virus induced Caspase-3 activity in human iPSC derived neural progenitor cells (hNPCs) (AID 1224857; active means well fitted curve in the direction sought with a large enough effect; an effect the other way counts as inactive or inconclusive; further: nearly all actives have a fitted effect of over 65% in size; further: potency means the concentration at half of the fitted maximal effect). An outline of the steps: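 Zika virus (2 FFU/cell) infection of human iPSC-derived NPCs, 6 h, following 1 h compound preincubation. Read-out: Caspase-Glo 3/7 luminescence.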
A short description of experiment [5]: qHTS assay for measurement of the activity of small molecule inhibitors on Zika virus induced Caspase-3 activity in human astrocytoma cells (AID 1224859; active means well fitted curve in the direction sought with a large enough effect; an effect the other way counts as inactive or inconclusive;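 further: plate controls were ZIKV-infected untreated cells for no effect and uninfected cells for full effect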). An outline of the steps: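 Caspase activation in ZIKV-infected SNB-19 cells (2 FFU/cell, 6 h) measured by Caspase-Glo 3/7 luminescence after 30 min RT; compound pre-incubated 1 h; normalised to uninfected and infected controls.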

Experiment [6] can be described thus: qHTS Screen of the MIPE 4.0 Collection Against Ewings Sarcoma (RDES) (AID 1259252; active means well fitted curve in the direction sought with a large enough effect; an effect the other way counts as inactive or inconclusive; further: nearly all actives have a fitted effect of over 35% in size; further: potency means the concentration at half of the fitted maximal effect). The gist of the method: (§2)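 Dose series incubated 48 h with cells in RPMI plus 5% FBS, glutamine and penicillin/streptomycin; cell viability then quantified via CellTiter-Glo.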
Experiment [7] can be described thus: qHTS Screen of the MIPE 4.0 Collection Against Ewings Sarcoma (TC71) (AID 1259253; active means well fitted curve in the direction sought with a large enough effect; an effect the other way counts as inactive or inconclusive; further: potency means the concentration at half of the fitted maximal effect; nearly all actives have a fitted effect of over 40% in size). An outline of the steps:
as §2

Experiment [8] is described as follows: qHTS profiling of the MIPE4 collection as inhibitors of Plasmodium falciparum (DD2) proliferation (AID 743345). The note with it: P. falciparum Dd2 in erythrocytes, SYBR Green DNA, 72 h; at 28.5 µM (top of the series) unless noted. An outline of the steps: as §1
Experiment [9] in a line: qHTS profiling of the MIPE4 collection as inhibitors of Plasmodium falciparum (DD2) proliferation (Rep 2) (AID 743346). The settings on record: P. falciparum Dd2 in erythrocytes, SYBR Green DNA, 72 h; at 28.5 µM (top of the series) unless noted. An outline of the steps:
as §1

Experiment [10] is described as follows: qHTS Screen of the MIPE 4.0 Collection Against Ewings Sarcoma (EW8) (AID 1259255; active means well fitted curve in the direction sought with a large enough effect; an effect the other way counts as inactive or inconclusive; further: nearly all actives have a fitted effect of over 35% in size; further: potency means the concentration at half of the fitted maximal effect;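 on viability: 100% = DMSO-treated cells and 0% = medium-only wells without cells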). The gist of the method: as §2
Experiment [11] can be described thus: qHTS Screen of the MIPE 4.0 Collection Against Ewings Sarcoma (TC32) (AID 1259256; active means well fitted curve in the direction sought with a large enough effect; an effect the other way counts as inactive or inconclusive; further: nearly all actives have a fitted effect of over 45% in size; further: potency means the concentration at half of the fitted maximal effect). An outline of the steps: as §2
Experiment [12] can be described thus: qHTS profiling of the MIPE4 collection as inhibitors of Plasmodium falciparum (3D7) proliferation (AID 743344).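 Further: scaled between DMSO vehicle wells and 0.29 µM artemisinin as full inhibition.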 The settings on record: P. falciparum 3D7 in erythrocytes, SYBR Green DNA fluorescence, 72 h; at 28.5 µM (top of the series) unless noted. An outline of the steps:
as §1

Experiment [13] in a line: qHTS profiling for inhibitors of Plasmodium falciparum (DD2) proliferation (AID 743323). The note with it: lower = more inhibition; at 28.7 µM (top of the series) unless noted. An outline of the steps:
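1536-well qHTS; infected RBCs 0.3% parasitemia/2.5% Hct final; cpd 72 h 37 C 5% CO2; lysis buffer + SYBR Green I, o/n RT dark; FI 485/535; norm. to 0.29 uM artemisinin and DMSO, plate-stack corrected.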

A short description of experiment [14]: qHTS profiling for inhibitors of Plasmodium falciparum (HB3) proliferation (AID 743324; active means well fitted curve in the direction sought with a large enough effect; an effect the other way counts as inactive or inconclusive;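 further: 100% = DMSO vehicle wells and 0% = artemisinin-treated control wells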). The settings on record: Plasmodium falciparum HB3 blood-stage proliferation; at 28.7 µM (top of the series) unless noted. The gist of the method:
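SYBR Green fluorescence (485 ex/535 em) of lysed cultures, incubated overnight at room temperature in the dark, quantifies parasite DNA. Infected erythrocytes at 0.3% parasitemia and 2.5% hematocrit were exposed 72 h; values normalized to DMSO and 0.29 uM artemisinin controls.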

The nature of experiment [15]: Identifying Small Molecule Inhibitors of Pancreatic Cancer Stem Cells (A2780, Spheroid) (AID 1259357; active means well fitted curve in the direction sought with a large enough effect; an effect the other way counts as inactive or inconclusive;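 further: spheroids pre-formed over 14 days in stem cell medium on hydrogel; compound exposure lasted 48 h before the ATP luminescence read; 100% = DMSO treated cells and 0% = wells without cells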). The settings on record: Potency: A2780 spheroid viability. An outline of the steps: (§3)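 Luminescent ATP readout (CellTiter-Glo) quantifies surviving cells after a 48 h drug incubation. Normalization uses DMSO wells as no inhibition and media-only wells as full inhibition; bortezomib served as positive control.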

Experiment [16] in a line: Identifying Small Molecule Inhibitors of Pancreatic Cancer Stem Cells (SN12C, Adherent) (AID 1259358; active means well fitted curve in the direction sought with a large enough effect; an effect the other way counts as inactive or inconclusive;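 further: cell survival measured after 48 h of compound exposure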). An outline of the steps: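 Endpoint: ATP-based luminescence, 48 h drug exposure. Bortezomib at 9.2 uM final as full-kill control; DMSO vehicle as negative control; activity normalized between vehicle and cell-free wells.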
Experiment [17] can be described thus: Identifying Small Molecule Inhibitors of Pancreatic Cancer Stem Cells (SN12C, Spheroid) (AID 1259360; active means well fitted curve in the direction sought with a large enough effect; an effect the other way counts as inactive or inconclusive;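 further: 100% = DMSO-treated cells and 0% = wells without cells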). The note with it: Potency: SN12C spheroid viability. The gist of the method:
as §3

Compound `COc1ccc2cc1Oc1ccc(cc1)C[C@H]1c3cc(c(OC)cc3CCN1C)Oc1c(OC)c(OC)cc3c1[C@H](C2)N(C)CC3` gave a growth, % of control in [1] of 13.9%. In experiment [2], the cell viability, % of control (lower = more cytotoxic) was found to be 146%. Further, in experiment [3], the viability (% of control) came out at 94.6%. The Potency result in [4] and in experiment [5] was “inactive” throughout. Moreover, the Potency in experiment [6] and in [7] was 20.9 µM (active) throughout.
`FC(F)(F)c1ccc(C=Cc2nc(COc3ccc(CCCCn4ccnn4)cc3)co2)cc1` registered a parasite growth remaining, % of DMSO control (lower = more inhibition) in experiment [8] of 85.5%. Moreover, the parasite growth, % of control (lower = inhibition) in experiment [9] is 62.6%. Besides, in experiment [1], the growth, % of control is 83.1%. The cell viability, % of control (lower = more cytotoxic) in experiment [2] was 102%. Further, in experiment [3], the viability (% of control) is 17.8%. Also, the Potency entry in experiment [4] and in experiment [5] was “inactive” in each case. In addition, the Potency in [6] was 0.059 µM (active); in experiment [10], 0.743 µM (active); in experiment [11], 0.0332 µM (active).
The compound `COc1cc(C=CC(=O)O)ccc1O` gave a parasite growth, % of DMSO control in [12] of 88.4%. In experiment [8], the parasite growth remaining, % of DMSO control (lower = more inhibition) was determined as 95%. This compound also had a parasite growth, % of control (lower = inhibition) in experiment [9] of 98.9%. The compound further registered a growth, % of control in [1] of 82.4%. Further, the cell viability, % of control (lower = more cytotoxic) in [2] came out at 105%. In [3], the viability (% of control) amounted to 96.5%. Besides, the Potency result in experiment [4], in experiment [5], in [6], in experiment [10] and in experiment [11] was “inactive” in each case.
In the case of `CCN1CCN(c2ccc(Nc3cc(N(C)C(=O)Nc4c(Cl)c(OC)cc(OC)c4Cl)ncn3)cc2)CC1`, the parasite growth, % of DMSO control in experiment [12] was 4.57%. The same compound came in with a parasite growth remaining, % of DMSO control (lower = more inhibition) in experiment [8] of 5.88%. The same compound registered a parasite growth, % of control (lower = inhibition) in [9] of 8.62%. The compound further gave a growth, % of control in experiment [1] of 2.41%. In experiment [2], the cell viability, % of control (lower = more cytotoxic) is 147%. In experiment [3], the viability (% of control) is 90.9%. Also, the Potency entry in experiment [4], in experiment [5], in experiment [6], in [10] and in experiment [11] was “inactive” throughout.
In the case of `Clc1ccc(C2(c3ccc(-c4cn[nH]c4)cc3)CCNCC2)cc1`, the parasite growth, % of DMSO control in [12] turned out to be 4.5%. This compound also showed a parasite growth remaining, % of DMSO control (lower = more inhibition) in experiment [8] of 9.74%. For the same compound, the parasite growth, % of control (lower = inhibition) in experiment [9] was 12.8%. In experiment [1], the growth, % of control came out at 4.19%. Besides, the cell viability, % of control (lower = more cytotoxic) in [2] was found to be 16.8%. Moreover, in experiment [3], the viability (% of control) was found to be 10.8%. Moreover, the Potency entry in experiment [4] and in experiment [5] was “inactive” throughout. Moreover, the values for the Potency in experiment [6], in experiment [10] and in experiment [11] were 14.8 µM (active), 23.5 µM (active) and 20.9 µM (active), respectively.
`CN(C)c1nc(Cc2ccc(NC(=O)c3ccc(C(F)(F)F)cc3)cc2)nc(N(C)C)c1CC(=O)O` yielded a parasite growth, % of DMSO control in experiment [12] of 88.9%. Moreover, the parasite growth remaining, % of DMSO control (lower = more inhibition) in experiment [8] worked out at 90.9%. Moreover, the parasite growth, % of control (lower = inhibition) in experiment [9] was 75.7%. In [1], this compound returned a growth, % of control of 95.1%. In addition, the cell viability, % of control (lower = more cytotoxic) in [2] was 204%. Besides, the viability (% of control) in experiment [3] is 132%. For the same compound, the Potency result in [4], in [5], in [6], in [10] and in [11] was “inactive” each time.
In [12], `C[C@@H](N)c1ccc(C(=O)Nc2ccnc3[nH]ccc23)cc1` registered a parasite growth, % of DMSO control of 49.7%. In addition, in [8], the parasite growth remaining, % of DMSO control (lower = more inhibition) was 78.2%. This compound also registered a parasite growth, % of control (lower = inhibition) in experiment [9] of 49.3%. This compound also had a growth, % of control in [1] of 67.7%. Besides, the cell viability, % of control (lower = more cytotoxic) in [2] worked out at 6.34%. In addition, in [3], the viability (% of control) came out at 12.2%. Also, the results for the Potency in experiment [4], in experiment [6] and in experiment [7] were 26.4 µM (active), 18.7 µM (active) and 16.6 µM (active), respectively. Moreover, the Potency entry in [5] is “inactive”.
The compound `NC1(C(=O)N[C@@H](CCO)c2ccc(Cl)cc2)CCN(c2ncnc3[nH]ccc23)CC1` came in with a parasite growth, % of DMSO control in [12] of 32.2%. This compound also gave a parasite growth remaining, % of DMSO control (lower = more inhibition) in experiment [8] of 85.9%. The compound also gave a parasite growth, % of control (lower = inhibition) in experiment [9] of 24.5%. Besides, in experiment [1], the growth, % of control turned out to be 97.9%. Moreover, in [2], the cell viability, % of control (lower = more cytotoxic) is 6.91%. For the same compound, in experiment [3], the viability (% of control) was found to be 27.4%. The Potency entry in experiment [4] and in experiment [5] was “inactive” in each case. Besides, the Potency was 3.72 µM (active) in [6] and 16.6 µM (active) in [7].
Regarding `O=C1C(CCC(O)c2ccc(F)cc2)C(c2ccc(O)cc2)N1c1ccc(F)cc1` (stereo not given), the activity, percent of control in experiment [13] was 83.7%. In experiment [14], this compound yielded a remaining proliferation (% of control), lower = more inhibition of 64.8%. In experiment [12], this compound returned a parasite growth, % of DMSO control of 33.5%. In experiment [8], this compound displayed a parasite growth remaining, % of DMSO control (lower = more inhibition) of 77%. This compound also had a growth, % of control in experiment [1] of 33.2%. Also, the cell viability, % of control (lower = more cytotoxic) in experiment [2] turned out to be 88.9%. Moreover, the viability (% of control) in experiment [3] worked out at 93.3%. Besides, the Potency result in [4], in [5], in experiment [6], in experiment [10], in experiment [15] and in experiment [16] was “inactive” in each case. In addition, the Potency entry in experiment [17] is “inactive”.
